Compounds with a hit are over-represented: about 7.8% of the library has one in this group of screens.
Marburg entry inh: blocks Marburg virus binding to or entry into cells. Potency, µM (doses to about 37.8 µM), for the others: top-dose activity change, negative = inhibition, actives largely listed as inhibitors. 1.8% of 300,000 active. Marburg virus pseudotyped entry inhibition, cell reporter; calls by dose curve; tested in HEK293 cells; note: potency is the fitted concentration of half-maximal effect
Lassa entry inh: blocks Lassa virus binding to or entry into cells; Lassa virus pseudotype entry inhibition, cell reporter; Potency, µM (doses to about 37.9 µM), without a hit: top-dose activity change, negative = inhibition, usual class: inhibitors; 1.2% of 300,000 active; calls by dose curve; tested in HEK293 cells; note: potency is the fitted concentration of half-maximal effect; nearly all actives have a fitted effect of over 50% in size
Vaccinia mCherry: inhibitors of vaccinia virus infection (mCherry reporter signal); Potency, µM (doses to about 36.5 µM), for inactives: at the highest dose activity change, negative = inhibition, actives largely listed as inhibitors; 0.63% of 310,000 active; AID 720579; Vaccinia virus mCherry reporter infection, fluorescence; calls by dose curve; tested in A549 cells; note: potency is the fitted concentration of half-maximal effect; nearly all actives have a fitted effect of over 35% in size
Vaccinia Venus: vaccinia inhibition (Venus reporter); 0.46% of 330,000 active; AID 720580; Potency, µM (doses to about 36.5 µM), for the others: top-dose activity change, negative = inhibition, usual class: inhibitors; Vaccinia virus Venus reporter expression, fluorescence; calls by dose curve; tested in A549 cells; note: potency is the fitted concentration of half-maximal effect; nearly all actives have a fitted effect of over 30% in size
HCMV inh: inhibitors of human cytomegalovirus. 4.5% of 410,000 active. AID 1259415. HFF cells, HCMV-luciferase reporter, 72 h; active compounds read low. activity change, negative = inhibition, % at 57.5 µM; in the data active = activity change below about -60%; inconclusive = no clear call, values can overlap the other calls; inactive = above about -39%
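Steps: HFFs plated, 16 h 37C; compounds added; HCMV-luciferase added to MOI 1 PFU/cell; 72 h 37C; OneGlo reagent, 5 min room temperature; luminescence read, normalized to controls.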
HCV inhibitor: inhibitors of hepatitis C virus infection; Potency, µM (titrated, usually from 41.8 µM), for inactives: top-dose activity change, negative = inhibition, hits mostly inhibitors; 3.4% of 340,000 active; Huh7.5.1 HCVcc-Cre infection, luciferase reporter, 44 h; active = well fitted inhibition curve with a large enough effect; inconclusive = small, poorly fitted or top-dose-only effect, or another doubt; inactive = no such curve, though single readings can be large or run the other way; note: potency is the fitted concentration of half-maximal effect
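After 44 h co-culture of compound, cells and HCVcc-Cre (~0.5 moi), substrate is added for 15 min at room temperature and luciferase measured over 15 sec. Cells were seeded at 1,000/well and pre-cultured 4 h.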
Active calls of the source: *; i = inactive; ? = inconclusive; . = not tested or not shown; + = active, no number; [ ] = remark or other dose. % is set by controls: 0 for no effect and ±100 for the full control effect.

SMILES | Marburg entry inh | Lassa entry inh | Vaccinia mCherry | Vaccinia Venus | HCMV inh | HCV inhibitor
c1ccc(COc2ccc(Nc3ncnc4nc[nH]c34)cc2)cc1 | . | . | 7.08µM* | -29.9% | -2.3 | -22.3%
Cc1cccc2sc(NNC(=O)c3ccc(S(=O)(=O)N4CCc5ccccc5C4)cc3)nc12 | ? | ? | ? | ? | -105.3* | ?
CCCS(=O)(=O)NCc1c(C)ncc2c1CCN(C(=O)c1cccc(Cl)c1F)C2 | . | . | -7.6% | -6.9% | . | .
Cc1ccc(C(=O)COC(=O)c2cc(-c3cccs3)nc3ccccc23)cc1 | 17.4%[46.1 µM] | -33.9%[46.1 µM] | -1.0% | -10.4% | 20.8 | .
CC(C)(C)c1ccc(Cn2nnc3c(=O)[nH]c(C4CCCN(C(=O)Cc5cccs5)C4)nc32)cc1 (stereo not drawn) | ? | ? | -21.5% | ? | -13.3 | -3.2%
Cc1cc(NC(=O)c2cc(-c3ccccc3C)nc3ccccc23)no1 | -27.6% | -20.9% | -10.1% | -5.0% | -74.4* | -6.2%
COc1cccc(OC(=O)CSc2nnc(-c3ccccc3OC)o2)c1 | -4.7%[46.1 µM] | -20.0%[46.1 µM] | -12.1% | -8.9% | 13.1 | .
COC(=O)C1=C(C)N(CC#C[Si](C)(C)C)C(=O)N(C(C)=O)C1c1ccccc1 (stereo not drawn) | -5.4%[14.2 µM] | . | . | . | . | .
Cc1ccccc1Nc1c(C)c(C)nc2ncnn12 | ? | -26.7% | -14.0% | -4.7% | ? | 11.2µM*
COc1ccc(CCNC(=O)c2ccc(CNS(=O)(=O)c3cc(C)ccc3C)cc2)cc1OC | 10µM* | ? | . | ? | ? | ?
CCn1c(=O)n(CC)c2cc(N3CCCC3)c(NC(=O)c3ccccc3F)cc21 | ? | ? | ? | -8.3% | -35.5 | 12.6µM*
Cc1nc(N)nc(Cl)c1Cc1ccc(Cl)cc1 | ? | -9.5%[46.1 µM] | -28.3% | -7.3% | -61.2* | 15.1%
O=C(NCc1ccco1)c1ccc(N2CCCCC2)c([N+](=O)[O-])c1 | 16.2% | 20.6µM* | i | -12.6% | -14.2 | ?
O=c1c(Cl)c(Cl)cnn1-c1ccccc1 | 25.9µM* | ? | . | . | -100.0* | 3.98µM*
Cc1ccc(CS(=O)(=O)c2ncc(Cl)c(C(=O)Nc3ccc(OC(F)F)cc3)n2)cc1 | ? | ? | -16.1% | -29.8% | -110.8* | ?
O=C(c1ccccc1)N1CCC(c2nc3c(nnn3Cc3ccccc3Cl)c(=O)[nH]2)CC1 | -14.8% | ? | i | -17.3% | 15.9 | 15.6%
COc1ccccc1NC(=O)c1ccc(S(=O)(=O)N2CCCC(C)C2)cc1 (stereo not drawn) | 2.8%[46.1 µM] | -9.7% | -22.8% | -8.3% | -63.5* | ?
COc1ccc(-c2csc(C(C)(O)c3cccnc3)n2)cn1 (stereo not drawn) | . | . | -4.5% | 0.8% | -12.0 | .
CCC(Oc1ccccc1)C(=O)Nc1nnc(S(=O)(=O)N2CCCCC2)s1 (stereo not drawn) | . | . | . | . | -19.4 | 17.1%
CCOc1ccc(NC(=O)C2CCN(S(=O)(=O)c3ccc4c(c3)oc(=O)n4C)CC2)cc1 | 9.7%[46.1 µM] | 21.7%[46.1 µM] | 6.6% | 2.7% | 6.6 | .
COc1ccc(N2CCN(c3ncnc4onc(C)c34)CC2)cc1 | . | 7.7%[46.1 µM] | -16.9%[7.34 µM] | -17.7%[7.34 µM] | -69.4* | .
Cc1ccc(C(=O)N(C)CC(=O)Nc2ccc(Cl)c(C(F)(F)F)c2)cc1S(=O)(=O)N1CCCCC1 | . | . | . | . | -33.7 | 7.94µM*
COc1cc(OC)cc(C(=O)Nc2ccc(NC(=O)c3ccco3)c(C)c2)c1 | ? | -5.6%[46.1 µM] | -23.0% | -9.8% | 4.8 | ?
COc1cc(/C=N/NC(=O)c2cc(-c3cccs3)nc3ccccc23)ccc1O | . | . | . | . | -20.5 | -11.4%
CC(=O)Nc1ccc(/C=N/NC(=O)c2cccc(S(=O)(=O)N3CCOCC3)c2)cc1 | ? | -4.3% | -14.4% | -10.4% | -101.6* | 26.7%
SMILES | Marburg entry inh | Lassa entry inh | Vaccinia mCherry | Vaccinia Venus | HCMV inh | HCV inhibitor
Clc1ccc2c(c1)c1cc(Cl)ccc1n2CN1CCOCC1 | -21.8% | ? | ? | ? | ? | 22.4µM*
CCOc1ccc2[nH]c3c(NCCN(CC)CC)ncnc3c2c1 | ? | -26.4% | ? | -20.7% | 17.1 | -1.8%
CCCCNC(=O)COC(=O)c1c2c(nc3ccccc13)CCC2 | -13.8%[46.1 µM] | 5.7% | -4.5% | -4.3% | -0.5 | ?
CCCCNC(=O)c1cc2nc3c(c(C(F)(F)F)n2n1)CCc1ccccc1-3 | 20.5% | 14.1% | -6.9% | -18.6% | 23.6 | 3.4%
COC(=O)Nc1ccc(S(=O)(=O)Nc2ccc(C)cc2)cc1 | -1.6% | . | . | . | . | .
CCn1c(=O)c(CCC(=O)NCC2CCCO2)c(C)c2c(C)nn(-c3ccccc3)c21 (stereo not drawn) | . | . | -4.6%[7.34 µM] | -3.0%[7.34 µM] | -21.6 | 12.6µM*
Cc1ccc(C)c(NC(=S)N2CCN(S(=O)(=O)c3ccccc3)CC2)c1 | -10.1% | 3.9% | -27.2% | -21.4% | -71.4* | 12.5%
CCOC(=O)c1c(NC(C)=O)sc2c1CCCNC2=O | ? | -4.1% | . | -13.0% | 30.1 | -16.5%
CCOc1ccc2nc(NC(=O)c3nc(SCc4ccc(C)cc4)ncc3Cl)sc2c1 | 1.0%[46.1 µM] | 27.3%[46.1 µM] | -23.1% | -13.0% | 18.7 | .
COc1ccc(N/C=C/C(=O)c2sc(-c3ccccc3)nc2C)cc1 | ? | ? | ? | ? | -61.3* | 10µM*
CC(=O)N1CC(C)Sc2ccc(S(=O)(=O)NC(C)c3ccccc3)cc21 (stereo not drawn) | . | . | -8.1%[7.34 µM] | -6.2%[7.34 µM] | -71.6* | ?
CSc1ccc(NC(=O)N2CC=C(n3c(=O)[nH]c4ccccc43)CC2)cc1 | ? | ? | -16.1% | -29.5% | -15.4 | 10µM*
Fc1ccccc1-c1nc(NCc2ccccc2)c2ccccc2n1 | -6.2%[46.1 µM] | 1.3% | -2.5% | -16.1% | -23.9 | -16.2%
CCN(CC)Cc1ccc(Nc2ccnc3cc(Cl)ccc23)cc1O | . | . | i | -14.4% | . | .
Cc1cc(Nc2ccccc2)nc(N2CCOCC2)n1 | ? | -2.8% | . | ? | 56.8 | 10µM*
Cc1ccc(N2C(=O)c3ccccc3NC2(C(=O)O)c2ccccc2)cc1Cl (stereo not drawn) | . | . | . | . | -98.4* | 4.9%
Cc1cc(F)ccc1NC(=O)C1CCC(CNS(=O)(=O)c2ccc3c(c2)CCCC(=O)N3)CC1 (stereo not drawn) | . | 19.0%[46.1 µM] | -7.3% | -13.7% | -12.0 | .
CC1CCN(c2ccc(-c3cccc(NS(=O)(=O)c4ccc(F)cc4F)c3)nn2)CC1 | . | 9.1%[46.1 µM] | -16.9% | -15.2% | -99.8* | .
Oc1ccccc1C1CCCCC1c1ccccc1 (stereo not drawn) | -29.5% | -21.9% | ? | ? | -68.0* | -8.9%
CCOc1ccccc1CNC(=O)C1CCN(c2nnc(C)c3c(C)n(-c4ccc(C)cc4)nc23)CC1 | . | -8.6%[46.1 µM] | 11.2µM* | 11.2µM* | -86.5* | 11.2µM*
O=C(c1ccc([N+](=O)[O-])o1)N1CCN(c2nc3c(F)cc(F)cc3s2)CC1 | ? | 2.8% | i | -15.0% | 2.3 | 0.562µM*
Cc1ccc(C(=O)c2cn(Cc3ccccc3)c3nc(C)ccc3c2=O)cc1 | ? | 23.0%[46.1 µM] | -3.5% | -5.3% | -72.9* | .

Source: PubChem (National Center for Advancing Translational Sciences (NCATS))
